Values joined by “and” are separate entries in the source; they are usually repeats but may differ in a detail not shown here. Equal entries are not always repeated. The source holds several records for some structures; these can differ, active in one and inactive in another. Active and inactive are the calls of the source. Rule for the calls: active = hit-call score of the fitted dose curve at least 0.9, where 1 is the maximum; inactive = score below 0.9.
Each compound was assayed on Plasminogen activator inhibitor-1 (PAI1), SERPINE1 (gene 5054) (assay: BSK_KF3CT_PAI1: BioMAP Diversity Plus: KF3CT Assay for Plasminogen activator inhibitor-1 (PAI1) Biomarker Activity (AID 2284252)). Conditions: primary human keratinocytes with fibroblasts.
Procedure: BSK_KF3CT is a cell-based, multiplexed-readout assay that uses keratinocytes and foreskin fibroblasts, a human skin primary cell co-culture, with measurements taken at 24 hours after chemical dosing in a 96-well plate.BSK_KF3CT_PAI1 is an assay component measured in the BSK_KF3CT assay. It measures PAI-1 antibody related to regulation of gene expression using ELISA technology.Data from the assay component BSK_KF3CT_PAI1 was analyzed at the endpoint, BSK_KF3CT_PAI1, in the positive analysis fitting direction relative to DMSO as the negative control and baseline of activity. Using a type of binding reporter, gain or loss-of-signal activity can be used to understand protein changes. To generalize the intended target to other relatable targets, this assay endpoint is annotated to the 'cytokine' intended target family, where the subfamily is 'plasmogen activator inhibitor'.
The levels of cell surface (or secreted, indicated by the prefix "s") biomarker endpoints were measured by ELISA. Overt cytotoxicity to cells in confluent adherent cultures (all systems other than the BT system) was assessed by measuring total protein levels using sulforhodamine B (SRB) staining in parallel cultures at the time of biomarker measurements, indicated as SRB endpoints. For proliferation assays for adherent cell types, individual cell types are cultured at sub-confluence and relative cell numbers quantified by SRB staining at time points optimized for each system (48 h: 3C and CASM3C systems; 72 h: BT and HDF3CGF systems; 96 h: SAg system). SRB was performed by staining cells with 0.1% SRB after fixation with 10% TCA and reading wells at 560 nm.Viability and proliferation of PBMC (T cells) was quantified by Alamar Blue reduction for the SAg and BT systems. For PBMC viability (referred to as PBMC Cytotoxicity within the assay endpoint names), cells were plated (75,000/well in a 96-well plate) and then chemical samples added for 1 h before addition of activators, SEB and TSST-1 (20 ng/mL final concentration each). Cells were incubated for 90 h. Then, Alamar Blue (20 uL/well) (Invitrogen, Cat DAL1100) was added for 6 h, and the plates were read with a fluorescence microplate reader at 546/580 nm (excitation/emission). For PBMC proliferation, cells were plated and activated as above but incubated for only 16 h prior to addition of Alamar Blue. Plates were read after 6 h.
For `CN(CCO)S(=O)(=O)C(F)(F)C(F)(F)C(F)(F)C(F)(F)C(F)(F)C(F)(F)C(F)(F)C(F)(F)F`, the AC50 was 71.5 nM (active) and the outcome was “inactive”.
For `O=C(CC(=O)C(F)(F)C(F)(F)C(F)(F)F)c1cccs1`, the outcome was “inactive” and the AC50 was 18700 nM (active).
For `C=CC(=O)OCCC(F)(F)C(F)(F)C(F)(F)C(F)(F)C(F)(F)C(F)(F)C(F)(F)C(F)(F)F`, the outcome was “inactive”.
For `CCCCCCCCCCCC`, the AC50 was 10.4 µM (active) and 10.5 µM (active).
In the case of `Oc1c(Cl)cc(Cl)cc1Sc1cc(Cl)cc(Cl)c1O`, the AC50 is reported as 1.67 µM (active) and 1.83 µM (active).
With `O=P(O)(O)CCC(F)(F)C(F)(F)C(F)(F)C(F)(F)C(F)(F)C(F)(F)C(F)(F)C(F)(F)F` the outcome was “inactive”.
With `OCC(F)(F)C(F)(F)C(F)(F)C(F)(F)C(F)(F)C(F)(F)C(F)(F)C(F)(F)C(F)(F)C(F)(F)C(F)(F)F` the outcome was “inactive”.
`O=C1NS(=O)(=O)c2ccccc21` was tested, and the outcome was “inactive”.
With `O=S(=O)(O)C(F)(F)C(F)(F)C(F)(F)C(F)(F)C(F)(F)C(F)(F)C(F)(F)C(F)(F)C(F)(F)C(F)(F)F` the outcome was “inactive”.
In the case of `O=C(O)CCC(F)(F)C(F)(F)C(F)(F)C(F)(F)C(F)(F)F`, the outcome is reported as “inactive”.
`Oc1ccc(Cc2ccccc2O)cc1` was tested, and the outcome was “inactive”.
For `O=C(O)C(F)(F)OC(F)(F)C(F)(F)OC(F)(F)C(F)(F)OC(F)(F)C(F)(F)C(F)(F)C(F)(F)F`, the AC50 was 15.9 µM (active) and 18.7 µM (active).
For `O=C(O)CCC(F)(F)C(F)(F)C(F)(F)C(F)(F)C(F)(F)C(F)(F)F`, the outcome was “inactive”.
With `CN(Cc1cnc2nc(N)nc(N)c2n1)c1ccc(C(=O)N[C@@H](CCC(=O)O)C(=O)O)cc1` the outcome was “inactive”.
For `O=P(O)(O)CCC(F)(F)C(F)(F)C(F)(F)C(F)(F)C(F)(F)C(F)(F)F`, the outcome was “inactive”.

From PubChem BioAssay (EPA / NIEHS)
